From PubChem BioAssay AID1159580 (chemical genetic matrix, 2015)
Where “and” joins values, the source holds several entries; their conditions need not be identical. Equal entries are not always repeated. About 2,000 (36%) of roughly 5,500 compounds were called active. Roughly 18% stayed inconclusive and do not appear here. No stated cut-off is given here; in the data, active means normalized growth mostly below about 0.91 (no sharp cut-off); inconclusive means no clear call, values can overlap the other calls; inactive means mostly above about 0.92. The list shows a part of the results.

Assay: chemical genetic growth profiling, strain panel (AID 1159580);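 further: tested at 20 µM; growth read once vehicle control cultures reached saturation at 30 °C; 1 = growth at the plate median or of vehicle wells; lower values mean less growth of the strain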
Conditions: S. cerevisiae deletion strains, growth OD

Measured: normalized growth

CCOP(=S)(OCC)Oc1ccc2c(C)c(Cl)c(=O)oc2c1
inactive: locus YAL013W, strain DEP1, active compounds read low 0.987 | locus YAL021C, strain ccr4, active compounds read low 0.997 | locus YAL026C, strain drs2, active compounds read low 0.96 | locus YAL030W, strain snc1, active compounds read low 0.976 | locus YBL061C, strain skt5, active compounds read low 0.96 | locus YBR009C, strain hhf1, active compounds read low 0.982 | locus YBR021W, strain FUR4, active compounds read low 0.97 | locus YBR023C, strain chs3, active compounds read low 0.944 | locus YBR171W, strain sec66, active compounds read low 0.939 | locus YBR229C, strain ROT2, active compounds read low 0.955 | locus YBR231C, strain swc5, active compounds read low 0.979 | locus YBR279W, strain paf1, active compounds read low 0.971 | locus YCL016C, strain dcc1, active compounds read low 0.984 | locus YCL029C, strain bik1, active compounds read low 0.984 | locus YCL061C, strain MRC1, active compounds read low 0.96 | locus YCL069W, strain vba3, active compounds read low 0.957 | locus YCR088W, strain abp1, active compounds read low 0.964 | locus YDL005C, strain med2, active compounds read low 0.959 | locus YDL035C, strain GPR1, active compounds read low 0.978 | locus YDL040C, strain nat1, active compounds read low 0.964 | locus YDL074C, strain BRE1, active compounds read low 0.907 | locus YDL101C, strain DUN1, active compounds read low 0.975 | locus YDL134C, strain PPH21, active compounds read low 0.981 | locus YDL185W, strain tfp1, active compounds read low 0.957 | locus YDL192W, strain arf1, active compounds read low 0.975 | locus YDR001C, strain nth1, active compounds read low 0.977 | locus YDR069C, strain doa4, active compounds read low 0.938 | locus YDR101C, strain arx1, active compounds read low 0.983 | locus YDR137W, strain rgp1, active compounds read low 0.939 | locus YDR150W, strain NUM1, active compounds read low 0.982 | locus YDR159W, strain sac3, active compounds read low 0.901 | locus YDR162C, strain NBP2, active compounds read low 0.92 | locus YDR195W, strain ref2 1.03 | locus YDR297W, strain sur2, active compounds read low 0.988 | locus YDR318W, strain mcm21, active compounds read low 0.976 | locus YDR334W, strain swr1, active compounds read low 0.961 | locus YDR335W, strain msn5, active compounds read low 0.975 | locus YDR388W, active compounds read low 0.98 | locus YDR392W, strain spt3, active compounds read low 0.836 | locus YDR502C, strain sam2, active compounds read low 0.984 | locus YEL003W, strain gim4, active compounds read low 0.953 | locus YEL037C, strain rad23, active compounds read low 0.962 | locus YEL061C, strain CIN8 (second series), active compounds read low 0.962 | locus YEL061C, strain CIN8, active compounds read low 0.979 | locus YER015W, strain faa2, active compounds read low 0.966 | locus YER016W, strain bim1, active compounds read low 0.97 | locus YER110C, active compounds read low 0.977 | locus YER111C, strain swi4, active compounds read low 0.975 | locus YER155C, strain BEM2 (second series), active compounds read low 0.959 | locus YER155C, strain BEM2, active compounds read low 0.998 | locus YER167W, strain BCK2, active compounds read low 0.99 | locus YFR010W, strain ubp6, active compounds read low 0.942 | locus YGL078C, strain dbp3, active compounds read low 0.984 | locus YGL086W, strain mad1, active compounds read low 0.989 | locus YGL167C, strain pmr1, active compounds read low 0.956 | locus YGL173C, strain kem1, active compounds read low 0.956 | locus YGL227W, strain vid30, active compounds read low 0.961 | locus YGL240W, strain doc1, active compounds read low 0.933 | locus YGL248W, strain PDE1, active compounds read low 0.957 | locus YGR078C, strain PAC10, active compounds read low 0.973 | locus YGR135W, strain pre9, active compounds read low 0.97 | locus YGR229C, strain SMI1, active compounds read low 0.947 | locus YGR252W, strain gcn5, active compounds read low 0.937 | locus YHR013C, strain ard1, active compounds read low 0.968 | locus YHR027C, strain rpn1, active compounds read low 1 | locus YHR030C, strain SLT2, active compounds read low 0.986 and 1.02 | locus YHR079C, strain IRE1 (second series), active compounds read low 0.988 | locus YHR079C, strain IRE1, active compounds read low 1 | locus YHR094C, strain hxt1, active compounds read low 0.985 | locus YHR129C, strain ARP1, active compounds read low 0.983 | locus YHR142W, strain chs7, active compounds read low 0.912 | locus YHR200W, strain rpn10, active compounds read low 0.984 | locus YIL066C, strain RNR3, active compounds read low 0.961 | locus YIL073C, strain SPO22, active compounds read low 0.988 | locus YIL125W, strain kgd1, active compounds read low 0.981 | locus YIR030C, strain dcg1, active compounds read low 0.989 | locus YJL092W, strain hpr5, active compounds read low 0.944 | locus YJL095W, strain BCK1 (second series), active compounds read low 0.96 | locus YJL095W, strain BCK1, active compounds read low 0.958 and 1.02 | locus YJL115W, strain asf1, active compounds read low 0.962 | locus YJL129C, strain trk1, active compounds read low 0.942 | locus YJL134W, strain LCB3, active compounds read low 0.971 | locus YJL154C, strain vps35, active compounds read low 0.985 | locus YJL164C, strain tpk1, active compounds read low 0.974 | locus YJL166W, strain qcr8, active compounds read low 0.935 | locus YJL168C, strain set2, active compounds read low 0.986 | locus YJL187C, strain SWE1 (second series), active compounds read low 0.981 | locus YJL187C, strain SWE1, active compounds read low 0.964 | locus YJR043C, strain POL32, active compounds read low 0.996 | locus YJR066W, strain TOR1, active compounds read low 0.967
active: locus YCL011C, strain gbp2, active compounds read low 0.906 | locus YGL253W, strain hxk2, active compounds read low 0.903
